What all share (set-up): scale not given: direction of the effect not stated beside the values
Assay [1] addresses Protein translocase subunit SecA (Escherichia coli (strain K12)) (UniProt P10408). The assay can be described thus: Assay to Identify E. coli SecA ATPase Inhibitors. Format: functional. The following applies: 30 µM.
Assay [2] deals with T1, Ubiquitin-activating enzyme e1, putative (Leishmania donovani (strain BPK282A1)) (UniProt E9BSI1).
T1 sequence (whole entry): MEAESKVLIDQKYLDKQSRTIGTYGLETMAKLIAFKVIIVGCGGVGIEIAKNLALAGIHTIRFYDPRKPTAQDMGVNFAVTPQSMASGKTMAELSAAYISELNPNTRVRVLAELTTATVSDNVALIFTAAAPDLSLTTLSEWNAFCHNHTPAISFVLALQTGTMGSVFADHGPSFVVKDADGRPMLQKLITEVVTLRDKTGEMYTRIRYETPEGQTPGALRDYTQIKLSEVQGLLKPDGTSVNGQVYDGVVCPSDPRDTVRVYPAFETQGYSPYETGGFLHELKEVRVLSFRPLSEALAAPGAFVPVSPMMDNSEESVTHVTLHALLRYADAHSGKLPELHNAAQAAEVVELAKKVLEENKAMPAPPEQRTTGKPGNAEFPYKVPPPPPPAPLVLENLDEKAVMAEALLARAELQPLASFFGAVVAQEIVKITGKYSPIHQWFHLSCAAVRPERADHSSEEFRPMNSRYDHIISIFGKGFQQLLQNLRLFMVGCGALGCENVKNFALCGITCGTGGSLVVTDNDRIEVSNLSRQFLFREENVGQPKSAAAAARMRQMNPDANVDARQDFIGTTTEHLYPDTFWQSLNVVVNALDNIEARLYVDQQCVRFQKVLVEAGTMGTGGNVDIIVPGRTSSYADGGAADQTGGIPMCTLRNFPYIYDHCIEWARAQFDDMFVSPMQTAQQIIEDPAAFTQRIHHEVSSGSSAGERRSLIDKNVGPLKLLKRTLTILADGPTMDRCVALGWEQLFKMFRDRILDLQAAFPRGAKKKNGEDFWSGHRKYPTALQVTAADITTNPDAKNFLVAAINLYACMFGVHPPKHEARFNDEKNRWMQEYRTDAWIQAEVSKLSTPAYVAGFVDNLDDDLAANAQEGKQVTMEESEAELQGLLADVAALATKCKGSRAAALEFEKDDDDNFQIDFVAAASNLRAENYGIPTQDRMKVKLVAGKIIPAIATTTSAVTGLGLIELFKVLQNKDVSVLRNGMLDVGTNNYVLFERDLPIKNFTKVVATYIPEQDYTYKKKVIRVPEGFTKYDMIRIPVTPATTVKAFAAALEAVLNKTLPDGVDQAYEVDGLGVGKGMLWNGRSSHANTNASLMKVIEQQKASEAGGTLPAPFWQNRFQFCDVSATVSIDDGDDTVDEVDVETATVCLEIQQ
The assay can be described thus: Leishmania donovani Ubiquitin Activating Enzyme (LdE1). It counts as functional. The settings on record: 30 µM.

In assay [3] the target is AMP-activated protein kinase, AMPK (Homo sapiens) (UniProt P54646+O43741+P54619+Q9UGJ0+Q9Y478+Q13131+Q9UGI9). The assay can be described thus: AMP-dependent Kinase enzyme assay. An in vitro enzyme assay that detects ADP turnover that is directly proportional to AMPK activity. This uses naive AMPK that is activated during the assay with MK-8722. The settings on record: 30 µM. Format: functional.

Assay [4] deals with Sialic acid-binding Ig-like lectin 9 (Homo sapiens) (UniProt Q9Y336). The assay can be described thus: Hs-Siglec9 ALPHAscreen SOP 20170721. The following applies: 10 µM.
In assay [5] the test system is Trypanosoma cruzi. The assay can be described thus: Trypanosoma cruzi phosphomannomutase and mannose-1-phosphate guanylyltransferase assay. The settings on record: 10 µM. It counts as functional.
Assay [6] addresses T2, Arginase-2, mitochondrial (Homo sapiens) (UniProt P78540).
T2 sequence (whole entry): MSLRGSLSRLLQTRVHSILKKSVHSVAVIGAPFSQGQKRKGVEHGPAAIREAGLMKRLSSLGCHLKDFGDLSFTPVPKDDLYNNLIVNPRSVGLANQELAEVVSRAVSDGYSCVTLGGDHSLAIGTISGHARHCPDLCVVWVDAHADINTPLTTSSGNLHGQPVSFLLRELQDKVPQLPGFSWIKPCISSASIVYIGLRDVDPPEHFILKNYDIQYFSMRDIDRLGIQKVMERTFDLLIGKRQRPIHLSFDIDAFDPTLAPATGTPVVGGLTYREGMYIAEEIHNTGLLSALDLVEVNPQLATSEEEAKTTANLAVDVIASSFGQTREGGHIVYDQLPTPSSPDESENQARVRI
The assay can be described thus: in vitro enzyme assay to detect the production of urea directly proportional to the activity of Arginase II. Further: in the data most compounds retested in dose-response had high values. Format: functional. The settings on record: 33.3 µM.

For assay [7], the target named is T3, Proteasome subunit beta (Trypanosoma cruzi) (UniProt O96673).
T3 sequence (whole entry): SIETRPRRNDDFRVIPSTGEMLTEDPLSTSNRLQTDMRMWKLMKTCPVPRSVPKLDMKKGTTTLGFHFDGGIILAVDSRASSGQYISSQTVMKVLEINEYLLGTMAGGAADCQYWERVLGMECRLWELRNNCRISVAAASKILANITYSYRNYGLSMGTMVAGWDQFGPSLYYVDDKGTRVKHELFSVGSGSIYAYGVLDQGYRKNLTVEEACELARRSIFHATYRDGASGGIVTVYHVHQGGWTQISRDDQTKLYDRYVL
The assay can be described thus: Trypanosoma cruzi proteasome chymotrypsin-like activity (TcProtChymo) assay. Further: in the data most compounds retested in dose-response had high values. Format: functional. The settings on record: 9.37 µM.

Assay [8] is filed under the species Homo sapiens. The assay can be described thus: To identify inhibition of the IFN signalling (Jak-Stat) pathway via expression of an eGFP reporter gene under the control of an IFN-stimulated response element (ISRE) containing MxA promoter. Format: functional. The settings on record: 30 µM.
The target of assay [9] is T4, Tyrosyl-tRNA synthetase, putative (Trypanosoma cruzi (strain CL Brener)) (UniProt Q4DSP6).
T4 sequence (whole entry): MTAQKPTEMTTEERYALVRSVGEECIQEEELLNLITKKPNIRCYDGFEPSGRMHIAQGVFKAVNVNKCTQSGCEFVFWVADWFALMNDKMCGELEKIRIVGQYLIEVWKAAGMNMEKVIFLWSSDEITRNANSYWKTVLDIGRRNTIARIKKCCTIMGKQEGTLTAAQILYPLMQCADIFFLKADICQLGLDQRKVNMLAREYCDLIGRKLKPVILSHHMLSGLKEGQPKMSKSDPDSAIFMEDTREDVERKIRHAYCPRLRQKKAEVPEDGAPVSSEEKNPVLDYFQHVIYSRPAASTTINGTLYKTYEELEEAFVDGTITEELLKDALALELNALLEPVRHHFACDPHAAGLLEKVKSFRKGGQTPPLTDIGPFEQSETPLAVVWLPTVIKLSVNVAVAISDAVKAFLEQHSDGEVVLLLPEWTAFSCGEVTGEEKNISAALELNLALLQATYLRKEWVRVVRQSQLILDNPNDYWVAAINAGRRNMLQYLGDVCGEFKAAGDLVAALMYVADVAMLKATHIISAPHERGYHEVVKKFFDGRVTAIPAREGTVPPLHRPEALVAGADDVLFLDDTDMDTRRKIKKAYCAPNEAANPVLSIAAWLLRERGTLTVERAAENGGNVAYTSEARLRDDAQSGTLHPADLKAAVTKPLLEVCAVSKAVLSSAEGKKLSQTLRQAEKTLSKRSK
The assay is described as follows: Trypanosoma cruzi tyrosyl tRNA synthetase (TcYRS) _High Tyrosine SOP. Further: in the data most compounds retested in dose-response had high values. It counts as functional. The following applies: 30 µM.

Assay [10] addresses T4, Tyrosyl-tRNA synthetase, putative (Trypanosoma cruzi (strain CL Brener)). The assay can be described thus: Trypanosoma cruzi tyrosyl tRNA synthetase (TcYRS) SOP. Format: functional. The following applies: 30 µM.
The target in assay [11] is Chromo domain-containing protein 1 (Saccharomyces cerevisiae (strain ATCC 204508 / S288c) (Baker's yeast)) (UniProt P32657). The assay is described as follows: ScCHD-1 Enzyme Inhibition Assay. Further: in the data most compounds retested in dose-response had high values. The following applies: 30 µM. Format: functional.

For some of these results: Entries with a potency or affinity are not part of this list.

Chain of Sialic acid-binding Ig-like lectin 9 (Homo sapiens) (Q9Y336 whole entry): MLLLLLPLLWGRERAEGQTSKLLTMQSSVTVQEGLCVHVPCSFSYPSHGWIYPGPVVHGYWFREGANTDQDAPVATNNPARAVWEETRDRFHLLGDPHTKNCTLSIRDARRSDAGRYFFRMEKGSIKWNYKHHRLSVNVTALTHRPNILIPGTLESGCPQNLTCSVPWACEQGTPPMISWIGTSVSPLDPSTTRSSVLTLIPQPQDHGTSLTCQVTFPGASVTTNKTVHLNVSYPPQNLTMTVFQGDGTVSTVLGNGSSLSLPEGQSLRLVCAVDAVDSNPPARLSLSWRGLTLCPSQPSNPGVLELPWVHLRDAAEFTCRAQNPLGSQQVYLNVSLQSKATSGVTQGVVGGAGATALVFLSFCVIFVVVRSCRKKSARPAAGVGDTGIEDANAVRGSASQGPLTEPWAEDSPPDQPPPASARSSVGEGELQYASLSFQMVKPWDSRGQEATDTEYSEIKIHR
Chain of Chromo domain-containing protein 1 (Saccharomyces cerevisiae (strain ATCC 204508 / S288c) (Baker's yeast)) (P32657 whole entry, the tested form may be a part): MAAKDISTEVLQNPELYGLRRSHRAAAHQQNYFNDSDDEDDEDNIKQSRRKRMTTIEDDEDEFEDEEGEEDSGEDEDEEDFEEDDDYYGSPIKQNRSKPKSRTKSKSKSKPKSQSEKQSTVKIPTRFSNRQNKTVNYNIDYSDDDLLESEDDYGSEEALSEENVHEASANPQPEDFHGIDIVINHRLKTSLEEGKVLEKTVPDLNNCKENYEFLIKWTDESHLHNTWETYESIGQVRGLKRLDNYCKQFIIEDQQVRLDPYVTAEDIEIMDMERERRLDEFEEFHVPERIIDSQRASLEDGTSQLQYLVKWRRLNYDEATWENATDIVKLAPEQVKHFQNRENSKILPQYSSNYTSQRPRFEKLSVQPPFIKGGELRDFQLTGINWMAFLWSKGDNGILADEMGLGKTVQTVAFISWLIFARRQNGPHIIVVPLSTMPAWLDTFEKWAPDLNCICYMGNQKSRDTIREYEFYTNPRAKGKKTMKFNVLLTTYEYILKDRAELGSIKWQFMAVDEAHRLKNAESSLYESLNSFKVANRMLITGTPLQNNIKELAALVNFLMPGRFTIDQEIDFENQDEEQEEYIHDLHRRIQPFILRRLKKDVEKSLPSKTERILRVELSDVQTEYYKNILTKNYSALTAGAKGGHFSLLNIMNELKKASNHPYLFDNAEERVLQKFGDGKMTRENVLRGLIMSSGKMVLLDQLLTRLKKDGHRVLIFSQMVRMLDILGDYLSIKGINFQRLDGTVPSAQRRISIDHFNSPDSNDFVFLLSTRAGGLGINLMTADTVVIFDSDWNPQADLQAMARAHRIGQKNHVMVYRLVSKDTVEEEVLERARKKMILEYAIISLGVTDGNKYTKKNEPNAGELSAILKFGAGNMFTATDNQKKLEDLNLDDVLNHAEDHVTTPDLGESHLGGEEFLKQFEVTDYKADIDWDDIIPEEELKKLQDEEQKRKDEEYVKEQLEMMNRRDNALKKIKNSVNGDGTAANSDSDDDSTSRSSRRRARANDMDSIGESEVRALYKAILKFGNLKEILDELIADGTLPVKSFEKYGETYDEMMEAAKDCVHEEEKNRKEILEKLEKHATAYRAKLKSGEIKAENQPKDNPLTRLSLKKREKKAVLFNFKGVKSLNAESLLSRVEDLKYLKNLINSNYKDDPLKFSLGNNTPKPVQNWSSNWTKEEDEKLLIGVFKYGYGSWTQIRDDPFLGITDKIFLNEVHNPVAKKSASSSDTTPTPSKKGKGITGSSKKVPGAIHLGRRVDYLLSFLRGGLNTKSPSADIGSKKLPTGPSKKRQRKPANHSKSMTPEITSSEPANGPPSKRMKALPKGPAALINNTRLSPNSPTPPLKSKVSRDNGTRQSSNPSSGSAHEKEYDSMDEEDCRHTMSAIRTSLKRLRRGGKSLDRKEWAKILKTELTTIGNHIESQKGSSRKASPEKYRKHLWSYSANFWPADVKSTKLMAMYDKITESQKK
Chain of Protein translocase subunit SecA (Escherichia coli (strain K12)) (P10408 whole entry): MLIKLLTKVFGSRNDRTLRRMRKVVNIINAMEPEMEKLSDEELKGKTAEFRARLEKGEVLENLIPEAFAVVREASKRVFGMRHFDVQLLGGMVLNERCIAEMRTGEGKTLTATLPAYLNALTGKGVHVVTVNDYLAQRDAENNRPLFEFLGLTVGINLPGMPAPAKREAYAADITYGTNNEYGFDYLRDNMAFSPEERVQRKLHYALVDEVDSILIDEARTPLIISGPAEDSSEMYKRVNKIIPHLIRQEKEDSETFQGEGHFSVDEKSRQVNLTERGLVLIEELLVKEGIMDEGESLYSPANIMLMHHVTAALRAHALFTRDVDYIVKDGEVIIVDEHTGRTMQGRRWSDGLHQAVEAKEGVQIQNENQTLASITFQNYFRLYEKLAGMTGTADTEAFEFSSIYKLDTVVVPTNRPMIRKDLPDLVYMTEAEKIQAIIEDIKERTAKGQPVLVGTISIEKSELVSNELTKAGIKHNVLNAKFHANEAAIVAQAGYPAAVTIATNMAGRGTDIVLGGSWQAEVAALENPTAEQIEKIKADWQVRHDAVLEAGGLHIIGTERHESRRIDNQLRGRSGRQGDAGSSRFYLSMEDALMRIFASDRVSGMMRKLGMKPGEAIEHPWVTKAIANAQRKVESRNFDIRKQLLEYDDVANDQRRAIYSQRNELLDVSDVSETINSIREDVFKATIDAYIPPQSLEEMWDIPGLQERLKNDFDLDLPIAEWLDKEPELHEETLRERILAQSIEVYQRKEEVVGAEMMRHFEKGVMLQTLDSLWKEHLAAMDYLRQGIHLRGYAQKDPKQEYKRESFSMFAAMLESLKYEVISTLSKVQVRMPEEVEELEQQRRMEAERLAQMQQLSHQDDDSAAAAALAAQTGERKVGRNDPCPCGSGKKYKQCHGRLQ

For the compound `CCN1CCN(C(=O)c2cnn(-c3ccccc3Cl)c2)CC1`, the Percent Effect is -4.44% in assay [1]; 5.41% in assay [2]; -8.79% in [3]; 9.91% in assay [4]; -2.36% in [5]; -1.6% in assay [6]. The Percent Effect was 1.62% in assay [7]; 10.3% in [8]; 10.3% in assay [9]; 13.6% in [10]; -7.79% in assay [11].

Take `CN(CC(=O)NC1(C#N)CCCC1)C1CCCN(c2cccnn2)C1` (stereo unspecified): the Percent Effect in assay [1] is -3.01%; in assay [2], 7.89%; in assay [3] it was -63.6%; in [4], 7.82%; in assay [5], 8.12%; in [6] it was 2.16%. In addition, the Percent Effect is 11.6% in assay [7]; -30.1% in assay [8]; 6.4% in assay [9]; 18.5% in assay [10]; -6.35% in assay [11].

Consider `CCc1noc(C2CCCCN2C(=O)c2nnc3ccccc3n2)n1` (stereo unspecified), for which the Percent Effect is -4.1% in assay [1]; 9.33% in [2]; -3.18% in assay [3]; -0.0891% in assay [4]; 3.54% in assay [5]; -7.57% in assay [6]. For the same compound, the Percent Effect in [7] was 14.6%; in [8] it was -16.9%; in [9], 11.6%; in [10], 17.9%; in assay [11], -14.2%.

For the compound `CCCN(CC(=O)NC)C(=O)c1ccc(-c2ccsc2)nc1C`, the Percent Effect is -1.19% in assay [1]; 6.94% in assay [2]; -2.8% in assay [3]; 10.6% in assay [4]; 4.76% in assay [5]; 36.2% in assay [6]. Besides, the Percent Effect in [7] was determined as 17.9%; in assay [8], 12.1%; in [9], 7.37%; in [10], 17.9%; in assay [11], 91%.

Consider `COc1ccc(CCN2CCCC2Cn2nc(C)nc2C)cc1` (stereo unspecified), for which the Percent Effect is -3.93% in [1]; 10.1% in assay [2]; -5.37% in assay [3]; -5.48% in [4]; -0.85% in assay [5]; 6.46% in assay [6]. For the same compound, the Percent Effect is 6.31% in assay [7]; 26.4% in [8]; 6.4% in assay [9]; 8.86% in [10]; -5.44% in assay [11].

As to `CCc1nnc2n1CCN(CCS(=O)(=O)c1ccccc1)C2`, the Percent Effect is -7.25% in assay [1]; 13% in [2]; 6.16% in assay [3]; 15.6% in assay [4]; -3.37% in assay [5]; 1.07% in [6]. The Percent Effect in assay [7] was -2.87%; in [8] it was 4.97%; in [9] it was 0.971%; in [10] it was 7.32%; in assay [11], -3.89%.

Consider `Cc1nn(C)c(Cl)c1C1CCCN1C(=O)c1nccnc1N` (stereo unspecified), for which the Percent Effect in assay [1] is -2.73%; in assay [2] it was 16.2%; in assay [3], -10.8%; in assay [4], -6.66%; in assay [5], -3.3%; in assay [6], 0.802%. In addition, the Percent Effect in assay [7] is 12.4%; in assay [8] it was 1.8%; in assay [9], 7.39%; in [10] it was 18.5%; in [11] it was -6.71%.

For `CCCS(=O)(=O)N1CCC(NC(=O)c2cc(C)c(CC)s2)CC1`, the Percent Effect in [1] is -1.6%; in [2], 2.67%; in assay [3], -3.07%; in [4], 10.4%; in assay [5] it was 5.94%; in assay [6] it was -2.08%. Also, the Percent Effect turned out to be 7.15% in [7]; 13.4% in [8]; 6.01% in assay [9]; 18.5% in assay [10]; 1.12% in assay [11].

As to `CCN(CC)C(C(=O)NCc1ccc(N2CCCC2)nc1)C(C)C` (stereo unspecified), the Percent Effect in assay [1] is -6%; in [2] it was 5.41%; in assay [3] it was -3.6%; in assay [4] it was 6.67%; in assay [5] it was -5.94%; in [6], -4.41%. The Percent Effect in assay [7] was 11.9%; in assay [8] it was 10.1%; in assay [9], 2.46%; in assay [10] it was 1.24%; in [11] it was -4.84%.

On to `FC(F)(F)c1cccc(C2(CNCc3ccncc3)CCOCC2)c1`, for which the Percent Effect was -0.743% in assay [1]; 10.8% in assay [2]; -6.5% in assay [3]; -1.68% in [4]; -2.34% in assay [5]; -1.67% in [6]. Besides, the Percent Effect in assay [7] amounted to 13.9%; in assay [8], 23.6%; in assay [9], 7.92%; in assay [10], 11%; in assay [11], 16.9%.

Regarding `O=C1N(c2ccc(Br)cc2)Cc2nc(=O)[nH]n21`, the Percent Effect in [1] was -6.3%; in assay [2], 22.7%; in assay [3], -2.95%; in [4], 0.772%; in [5], 1.38%; in assay [6], -1.58%. Also, the Percent Effect in assay [7] is 4.44%; in assay [8], 7.62%; in assay [9], 5.29%; in [10] it was 15.4%; in assay [11], -11.8%.

The record behind these values is ChEMBL document CHEMBL3988442, “University of Dundee, Small-Polar-MMV Screening Library” (2021).
